Screening data deposited in PubChem by several laboratories.
PREPL inhibitor – inhibitors of human prolyl oligopeptidase-like enzyme PREPL; Q4J6C6; recombinant PREPL, fluorescence polarization activity-based probe; inhibition, % at 5.96 µM; actives 0.68% (n = 320,000); AID 2751; in the data active = inhibition above about 43%;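 note: 0% = enzyme with DMSO and 100% = wells lacking enzyme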
ALR inh – blocks human ALR sulfhydryl oxidase activity. P55789. purified ALR, DTT oxidation, H2O2 HRP-luminol luminescence. inhibition, % (concentration not given with the values). actives 3.8% (n = 290,000). AID 485317;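 active = mean replicate inhibition above about 79%, with every replicate also reaching it, limit read from the data; inconclusive = only one of the two criteria met; inactive = mean below limit and not every replicate reaching it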
AI-2 QS modul – Vibrio harveyi AI-2 quorum sensing modulation | AID 2094 | Vibrio harveyi JMH597 AI-2 luminescence/OD600 ratio, 9 h; hits give low values; strain lacks LuxN and CqsS sensors; 0 = neutral-control median | activity change, % at 7.5 µM | actives 0.4% (n = 300,000); in the data active = activity change below about -75%, passing the limit was not always enough; inconclusive = no clear call, values can overlap the other calls;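 note: luminescence divided by OD600 gain over 9 h not by final OD600 alone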
CHT allo act – allosteric activators of human choline transporter CHT; CHT-expressing cells, membrane potential dye, choline EC20; hits give high values; LV-AA mutant CHT in HEK293 cells; Q9GZV3; actives 0.49% (n = 310,000); B-score at 10 µM;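 active = initial fluorescence not abnormally high and integrated response B-score, plate-corrected, over 3 SD above library mean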
Target sequence (Q9GZV3 whole entry, looked up): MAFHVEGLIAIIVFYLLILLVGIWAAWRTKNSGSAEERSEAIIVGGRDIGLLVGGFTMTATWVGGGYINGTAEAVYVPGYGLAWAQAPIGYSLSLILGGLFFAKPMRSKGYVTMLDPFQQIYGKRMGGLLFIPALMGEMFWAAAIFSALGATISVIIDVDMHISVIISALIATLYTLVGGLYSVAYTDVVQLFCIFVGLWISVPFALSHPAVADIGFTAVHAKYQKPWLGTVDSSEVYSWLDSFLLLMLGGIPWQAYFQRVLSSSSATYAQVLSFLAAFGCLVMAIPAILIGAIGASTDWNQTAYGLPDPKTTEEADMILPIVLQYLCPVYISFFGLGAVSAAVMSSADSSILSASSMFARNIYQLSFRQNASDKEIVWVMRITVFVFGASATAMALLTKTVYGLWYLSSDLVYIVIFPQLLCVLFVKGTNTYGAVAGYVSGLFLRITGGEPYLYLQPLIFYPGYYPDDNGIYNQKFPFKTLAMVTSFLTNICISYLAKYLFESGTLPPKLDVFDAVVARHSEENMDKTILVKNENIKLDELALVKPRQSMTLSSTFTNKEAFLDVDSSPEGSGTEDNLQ
CHT block – inhibitors of human choline transporter CHT; CHT-expressing cells, membrane potential dye, choline response; hits give low values; B-score at 10 µM; actives 0.86% (n = 310,000); AID 488975;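 active = B-score over 3 SD under the library average, and starting fluorescence ratio not unusually high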;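 note: choline stimulus applied at its EC90 after an EC20 pre-addition; B-score computed on integrated fluorescence ratio after choline addition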
CHT activ conf – human CHT activation, confirmatory screen | actives 91% (n = 2,500) | CHT-expressing cells, membrane potential dye fluorescence (FDSS); % of choline EC20–EC90 response window; HEK293 expressing CHT LV-AA mutant; choline added at its EC20 | activation, % at 10 µM | shares compounds with CHT allo act;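 active = primary screen active, with duplicate mean activation above negative control mean plus 3 SD, cut at about 11% in these data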
HEK293 MP dye – CHT activator counter-screen hit in parental HEK293 cells; AID 623908; shares compounds with CHT allo act; ratio readout change at 10 µM, hits read low; actives 62% (n = 2,500); membrane potential dye fluorescence (FDSS); measured after EC20 choline addition;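 active = duplicate-averaged ratio beyond 3 SD from buffer wells, up or down, though filed actives are nearly all decreases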
Active calls of the source: *. Sampled rows, rich in hits. Any-hit rate of the full collection: about 5%.

What do the screens show for `CCN(CC)CCn1c2c(c(SCC(=O)Nc3ccccc3Cl)nc1=O)CCC2`?
PREPL inhibitor: 16.4; ALR inh: 43.9; AI-2 QS modul: 11.6; CHT allo act: inactive; CHT block: inactive

How did CCOC(=O)N1CCN(C(=O)c2ccc(N(Cc3ccc(Cl)cc3)S(C)(=O)=O)cc2)CC1 do in these assays?
PREPL inhibitor: 4.5; ALR inh: -5.3; AI-2 QS modul: 15.3; CHT allo act: 8.8*; CHT block: inactive; CHT activ conf: 1.9; HEK293 MP dye: inactive

Results for Cn1c(=O)[nH]c(=O)c2c1nc(SCCN1CCCCC1)n2CCCc1ccccc1 ?
PREPL inhibitor: 5.2; ALR inh: 5.9; CHT allo act: inactive; CHT block: inactive; CHT activ conf: 52.7*; HEK293 MP dye: -54.2*

Results for COc1ccc(OCC(=O)Nc2c(C(=O)N3CCC(N4CCCCC4)CC3)oc3ccccc23)cc1 ?
PREPL inhibitor: -1.5; ALR inh: 0.9; AI-2 QS modul: 3.9; CHT allo act: inactive; CHT block: inactive

Results for Cc1cc(=O)n2c3ccccc3n(CC(O)CN3CCC(C)CC3)c2c1C#N (stereo unspecified) ?
AI-2 QS modul: 15.6

What do the screens show for `O=C(NC1CCCCC1)C(c1cccs1)N(Cc1cccs1)C(=O)c1cccs1` (stereo unspecified)?
PREPL inhibitor: 10.9; ALR inh: -19.0; AI-2 QS modul: -1.8; CHT allo act: 9.21*; CHT block: inactive; CHT activ conf: 29.7*; HEK293 MP dye: inactive

What do the screens show for `CC1(C)CC(=O)/C(=N/Nc2ccc(Cl)cc2)CO1`?
PREPL inhibitor: 9.6; AI-2 QS modul: -22.6; CHT allo act: inactive; CHT block: inactive

What do the screens show for `CCCn1c(=N)c(C#N)cc2c(=O)n3cccc(C)c3nc21`?
PREPL inhibitor: -2.0; ALR inh: 6.9; AI-2 QS modul: 21.0; CHT allo act: 8.32*; CHT block: inactive; CHT activ conf: 49.4*; HEK293 MP dye: -38.3*

How did O=C(CN1CCCc2ccccc21)Nc1ccc(F)cc1[N+](=O)[O-] do in these assays?
PREPL inhibitor: 27.2; ALR inh: -9.5; AI-2 QS modul: 3.7; CHT allo act: inactive; CHT block: inactive

How did O=C(NC1CCC(O)CC1)C1CCN(S(=O)(=O)c2c(Cl)cccc2Cl)CC1 (stereo unspecified) do in these assays?
PREPL inhibitor: 11.8

Results for O=C(NNC(=O)c1cccs1)Nc1cccc(Cl)c1 ?
PREPL inhibitor: -0.7; ALR inh: 46.9; AI-2 QS modul: -19.2; CHT allo act: inactive; CHT block: inactive

How did COc1ccc(C(=O)C(CCC(CNC(C)(C)C)C(=O)c2ccc(OC)cc2)CNC(C)(C)C)cc1 (stereo unspecified) do in these assays?
PREPL inhibitor: -26.8; ALR inh: inconclusive; AI-2 QS modul: 19.0; CHT allo act: 6.56*; CHT block: inactive; CHT activ conf: 28.4*; HEK293 MP dye: inactive

Results for O=C(Nc1ccc(S(=O)(=O)N2CCCCC2)cc1)C1CCCO1 (stereo unspecified) ?
PREPL inhibitor: -2.1; ALR inh: 1.7; AI-2 QS modul: 16.4; CHT allo act: inactive; CHT block: inactive

Results for O=C1CC2(CCN(C(=O)c3cccc(Br)c3)CC2)Oc2ccccc21 ?
PREPL inhibitor: 36.6; ALR inh: -0.5; AI-2 QS modul: 9.4; CHT allo act: 8.89*; CHT block: inactive; CHT activ conf: 5.1; HEK293 MP dye: inactive

Results for CC(=O)c1ccc(NC(=O)c2ccc3nc(C)sc3c2)cc1 ?
PREPL inhibitor: 1.4; ALR inh: -2.8; AI-2 QS modul: 35.2; CHT allo act: inactive; CHT block: inactive

What do the screens show for `O=C(c1cccc(C(F)(F)F)c1)C1CCCN(Cc2cccn2-c2ncccn2)C1` (stereo unspecified)?
PREPL inhibitor: 27.0; ALR inh: -2.5; AI-2 QS modul: 33.7; CHT allo act: 9.23*; CHT block: inactive; CHT activ conf: 24.9*; HEK293 MP dye: inactive

What do the screens show for `C/C(CC(=O)NCCN1CCOCC1)=N\NC(=O)c1ccncc1`?
PREPL inhibitor: 3.4; ALR inh: 2.6; AI-2 QS modul: 2.7; CHT allo act: inactive; CHT block: inactive

What do the screens show for `CCOc1ccc(OCC)c(NC(=O)CSCCc2ccccn2)c1`?
PREPL inhibitor: 5.8; ALR inh: -1.6; AI-2 QS modul: -13.9; CHT allo act: inactive; CHT block: inactive

What do the screens show for `COC(=O)C1(C)NC(c2ccc(OC)cc2)C2C(=O)N(c3ccccc3)C(=O)C21` (stereo unspecified)?
PREPL inhibitor: 1.7; ALR inh: -29.1; AI-2 QS modul: 21.5; CHT allo act: inactive; CHT block: inactive

Results for COc1cc(N)c(C(O)c2nccc3cc(OC)c(OC)cc23)cc1OC (stereo unspecified) ?
PREPL inhibitor: -1.2; AI-2 QS modul: 4.9; CHT allo act: inactive; CHT block: inactive; CHT activ conf: 69.6*; HEK293 MP dye: -51.3*

How did Cc1ccn2c(Nc3ccccc3C)c(-c3cccnc3)nc2c1 do in these assays?
PREPL inhibitor: -9.6; ALR inh: 96.9*; AI-2 QS modul: 9.8; CHT allo act: inactive; CHT block: inactive; CHT activ conf: 40.7*; HEK293 MP dye: -48.6*

Results for Cc1ccccc1Nc1c(-c2ccc(N3CCOCC3)cc2)nc2cnccn12 ?
PREPL inhibitor: 3.8; AI-2 QS modul: 10.0; CHT allo act: 9.39*; CHT block: inactive; CHT activ conf: 29.1*; HEK293 MP dye: -54.8*

How did Cc1ccc(N/C(N)=N/c2nc(CSc3nnc(C)s3)cc(=O)[nH]2)c(C)c1 do in these assays?
PREPL inhibitor: 4.2; ALR inh: -3.0; AI-2 QS modul: 27.0; CHT allo act: 6.88*; CHT block: inactive; CHT activ conf: 23.8*; HEK293 MP dye: inactive

Results for Cc1ccc2c(c1)C(c1ccc(O)cc1)(c1ccc(O)cc1)C(=O)N2C ?
PREPL inhibitor: -0.6; ALR inh: 2.6; AI-2 QS modul: 12.0; CHT allo act: 6.37*; CHT block: inactive; CHT activ conf: 1.3; HEK293 MP dye: inactive

How did CC(C)(C)NCC(O)COc1cccc2c1CCC(=O)N2 (stereo unspecified) do in these assays?
PREPL inhibitor: 3.5; CHT allo act: inactive; CHT block: inactive

Results for CC(C)CN1CCN(Cc2cc(F)ccc2-n2cccn2)CC1CCO (stereo unspecified) ?
PREPL inhibitor: 3.0; ALR inh: -5.2; AI-2 QS modul: -1.2; CHT allo act: inactive; CHT block: inactive; CHT activ conf: 9.4; HEK293 MP dye: inactive

Results for CN(Cc1ccc(F)cc1)C(=O)C(c1ccccc1)c1ccccc1 ?
PREPL inhibitor: 16.9; ALR inh: 0.0; CHT allo act: inactive; CHT block: inactive; CHT activ conf: 36.5*; HEK293 MP dye: inactive

What do the screens show for `Cc1ccccc1Nc1c(-c2ccc(N3CCOCC3)cc2)nc2ncccn12`?
PREPL inhibitor: -4.0; ALR inh: 98.2*; AI-2 QS modul: 25.7; CHT allo act: inactive; CHT block: inactive; CHT activ conf: 24.8*; HEK293 MP dye: -53.1*
